# Data from PubChem BioAssay (NCI).
# About 83,000 compounds went through this panel and 20% of them were active in at least one assay; those are over-represented in the sample as a whole.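 In brief: 96-well plates, 48 h treatment, single concentration, percent growth endpoint.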 Values without a mark were called inactive. Activity calls are given as the source filed them. How the source made its calls: active means growth percent below 10; inactive means the rest.
# Columns and labels:
# Experiment in all cases: NCI-60 one-dose screen, 48 h (100 = growth as untreated, 0 = no growth, -100 = all killed)
# Conditions in all cases: 10 µM unless noted
# DU-145 prostate = tested on: DU-145 prostate
# K-562 leukemia = tested on: K-562 leukemia
# MDA-MB-231 breast = tested on: MDA-MB-231 breast
# RXF 393 renal = tested on: RXF 393 renal
# SF-268 CNS = tested on: SF-268 CNS
# SF-295 CNS = tested on: SF-295 CNS
# SF-539 CNS = tested on: SF-539 CNS
# UACC-257 melanoma = tested on: UACC-257 melanoma
# M14 melanoma = tested on: M14 melanoma
# HCT-15 colon = tested on: HCT-15 colon
# HT29 colon = tested on: HT29 colon
# SNB-75 CNS = tested on: SNB-75 CNS
# SNB-19 CNS = tested on: SNB-19 CNS
# U251 CNS = tested on: U251 CNS
# PC-3 prostate = tested on: PC-3 prostate
# SK-MEL-5 melanoma = tested on: SK-MEL-5 melanoma
# UACC-62 melanoma = tested on: UACC-62 melanoma
# SK-MEL-28 melanoma = tested on: SK-MEL-28 melanoma
# MALME-3M melanoma = tested on: MALME-3M melanoma
# LOX IMVI melanoma = tested on: LOX IMVI melanoma
Compound,growth (DU-145 prostate),growth (K-562 leukemia),growth (MDA-MB-231 breast),growth (RXF 393 renal),growth (SF-268 CNS),growth (SF-295 CNS),growth (SF-539 CNS),growth (UACC-257 melanoma),growth (M14 melanoma),growth (HCT-15 colon),growth (HT29 colon),growth (SNB-75 CNS),growth (SNB-19 CNS),growth (U251 CNS),growth (PC-3 prostate),growth (SK-MEL-5 melanoma),growth (UACC-62 melanoma),growth (SK-MEL-28 melanoma),growth (MALME-3M melanoma),growth (LOX IMVI melanoma)
CC1c2ccccc2N(S(=O)(=O)c2ccccc2)C1C (stereo unspecified),102%,34.1%,91.2%,88%,102%,94.9%,104%,93.6%,77.6%,70.5%,67.8%,86%,91.5%,88%,81.4%,89.2%,71.6%,92.1%,,
O=C(O)c1cccc2c1C(=O)N(c1ccc3c(c1)Cc1ccccc1-3)C2=O,116%,105%,113%,110%,117%,121%,110%,109%,119%,108%,99.9%,91.6%,111%,111%,97.6%,110%,112%,110%,,
N#CC1C(=N)Cc2ccccc2-c2ccccc21 (stereo unspecified),75.8%,16%,57.2%,58.4%,61%,49%,63.4%,51.5%,16.2%,37.9%,12.4%,54.3%,64.1%,37.7%,62.1%,40.7%,39.1%,58.3%,,
O=C(O)c1cccc2c1-c1ccc(Cl)cc1C2,110%,97.9%,108%,124%,107%,116%,104%,107%,120%,102%,109%,88.2%,105%,108%,108%,103%,102%,108%,,
Clc1ccc2[nH]cc(-c3nc(-c4c[nH]c5ncccc45)cs3)c2c1,42.1%,13.1%,37.9%,45.5%,61.7%,19.4%,70.5%,9.88% (active),20.1%,1.33% (active),16.1%,56.8%,65.1%,34.6%,39.2%,64.9%,44.2%,85.9%,,
Cc1c(C)c2c(c(C)c1NC(=O)CCCCCCC(=O)O)CCC(C)(CCCC(C)CCCC(C)CCCC(C)C)O2 (stereo unspecified),86.1%,39.2%,101%,98.9%,78.3%,71.4%,89.9%,95.2%,82.7%,55%,39.8%,93.9%,101%,68.9%,69.7%,81%,89.1%,96.1%,,
Cn1cc(-c2nc(-c3c[nH]c4ncccc34)cs2)c2cc(Br)ccc21,73.2%,59.5%,84.6%,75.7%,99.1%,84.6%,108%,120%,75.5%,64.2%,70.5%,80.5%,108%,72.9%,76.7%,91.8%,80.5%,102%,,
COC(c1ccccc1)(c1ccccc1)c1ccccc1,108%,109%,102%,,98.5%,90.7%,102%,122%,136%,104%,100%,87.7%,96%,107%,102%,,,109%,95.4%,99.2%
COc1ccc2[nH]cc(-c3nc(-c4c[nH]c5ncccc45)cs3)c2c1,47.1%,18.3%,39.1%,1.36% (active),58.8%,10.6%,25.2%,-57% (active),16.1%,-34.8% (active),12.1%,19.5%,77.4%,34.8%,44.2%,48.2%,50.4%,69.9%,,
CC1=CC(=O)N(c2cccc3c(N4C(=O)C=C(C)C4=O)cccc23)C1=O,72.3%,6.92% (active),107%,-10.7% (active),106%,121%,32.7%,82.4%,96.2%,-2.7% (active),18%,74.1%,102%,83.9%,94.8%,105%,94.5%,103%,,
Oc1ccc(Nc2ccccc2)cc1,94.6%,79.6%,52.6%,,88.2%,82%,64.5%,110%,104%,82.5%,99.3%,85.5%,85.8%,86%,65.7%,83%,,102%,70.7%,71.4%
CN(C)c1ccc(N)c2ccccc12,-96.4% (active),48.4%,,111%,77%,43.4%,38.4%,-2.3% (active),-94.9% (active),-82.9% (active),70.5%,101%,66.7%,64.3%,32.1%,-99.4% (active),-6.64% (active),56.6%,-85.5% (active),
Fc1ccc2[nH]cc(-c3nc(-c4c[nH]c5ncccc45)cs3)c2c1,30.5%,16.9%,44.4%,55%,48.9%,17.8%,27.3%,53.8%,46.1%,20.3%,21.7%,-17.2% (active),63.8%,43.6%,43.8%,52.8%,48.5%,89%,,
CN(C)c1ccc(C(=O)c2ccc(N(C)C)c(N)c2)cc1N,6.99% (active),21.4%,55.8%,,43.6%,21.9%,3.19% (active),77.3%,13%,26%,9.95% (active),-11.3% (active),45.3%,34.4%,49.3%,3.25% (active),,61.9%,34.2%,53.9%
Cn1cc(-c2csc(-c3c[nH]c4ccc(F)cc34)n2)c2cccnc21,61.9%,19.8%,50.1%,54.4%,51.1%,14.8%,31%,63.4%,13.7%,19.2%,11.3%,36.4%,54.4%,37.5%,48%,25.9%,39.6%,57.4%,,
COC1=C(Br)C(=O)C(OC)=C(Br)C1=O,109%,31.7%,,119%,111%,111%,108%,94.4%,105%,96.1%,106%,103%,95.8%,,107%,99.4%,91.2%,117%,102%,
